The results in this text go back to PubChem BioAssay AID485346 (Sanford-Burnham Center for Chemical Genomics, 2010).

One may read the inhibition as the drop in the measured response relative to a control, in per cent.

The structures appear in SMILES notation. Hit rate of the full screen: of about 330,000 compounds, about 10,000 (3%) were called active. For the sample, actives were picked, then their nearest neighbours and some compounds at random. A number with no mark means an inactive call.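 Rule for the calls: active = inhibition of at least 50% at 8 µM in the primary screen; inactive = the rest.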

Chain of Protein Mdm4 (Homo sapiens) + E3 ubiquitin-protein ligase Mdm2 (Homo sapiens) (O15151 whole entry, looked up): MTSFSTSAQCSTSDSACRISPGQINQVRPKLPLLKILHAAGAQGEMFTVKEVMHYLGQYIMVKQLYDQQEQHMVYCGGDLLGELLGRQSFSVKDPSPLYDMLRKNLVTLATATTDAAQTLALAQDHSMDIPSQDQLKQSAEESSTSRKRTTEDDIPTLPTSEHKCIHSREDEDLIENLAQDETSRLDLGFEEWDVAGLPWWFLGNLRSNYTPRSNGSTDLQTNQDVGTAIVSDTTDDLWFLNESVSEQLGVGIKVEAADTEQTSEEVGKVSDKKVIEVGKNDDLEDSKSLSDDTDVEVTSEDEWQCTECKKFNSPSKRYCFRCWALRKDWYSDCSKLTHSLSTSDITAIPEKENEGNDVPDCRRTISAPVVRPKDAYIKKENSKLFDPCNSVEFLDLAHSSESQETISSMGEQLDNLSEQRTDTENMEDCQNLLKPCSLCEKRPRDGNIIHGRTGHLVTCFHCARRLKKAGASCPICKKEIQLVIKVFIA
Chain of Protein Mdm4 (Homo sapiens) + E3 ubiquitin-protein ligase Mdm2 (Homo sapiens) (Q00987 whole entry, looked up): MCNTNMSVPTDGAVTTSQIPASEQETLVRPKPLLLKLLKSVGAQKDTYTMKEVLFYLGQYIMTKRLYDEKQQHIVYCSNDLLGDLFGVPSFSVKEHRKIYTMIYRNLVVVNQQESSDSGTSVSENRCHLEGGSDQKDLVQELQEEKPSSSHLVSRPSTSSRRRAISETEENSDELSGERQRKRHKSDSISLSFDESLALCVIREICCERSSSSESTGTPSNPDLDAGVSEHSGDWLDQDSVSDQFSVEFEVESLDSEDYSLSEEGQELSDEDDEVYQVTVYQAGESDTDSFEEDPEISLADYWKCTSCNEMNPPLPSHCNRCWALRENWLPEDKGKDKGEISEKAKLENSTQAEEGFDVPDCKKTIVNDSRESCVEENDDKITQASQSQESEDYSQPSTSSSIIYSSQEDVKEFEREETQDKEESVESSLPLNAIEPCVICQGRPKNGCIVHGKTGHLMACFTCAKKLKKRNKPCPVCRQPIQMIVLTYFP

This assay addresses Protein Mdm4 (Homo sapiens) + E3 ubiquitin-protein ligase Mdm2 (Homo sapiens) (UniProt O15151+Q00987). Nature of the assay: inhibitors of human Mdm2-MdmX association, primary screen, cell-based, luminescence, split luciferase, SaOS-2, uHTS (AID 485346). Particulars: SaOS-2 split-luciferase Mdm2/MdmX complementation, at 8 µM, active compounds read high.
As for `CCCCn1c(N)c(N(CCOC)C(=O)c2cccc(OCc3ccccc3)c2)c(=O)[nH]c1=O`, the inhibition was -6.7%.

Regarding `Cc1cc(NC(=O)CCC(=O)N(Cc2ccccc2)C(C(=O)NC2CCCC2)c2ccc(C)o2)no1` (stereo not given), the inhibition was 16.1%.

On to `COc1cc(OC)c2c(-c3cccc(-c4cccc(N)c4)c3)cc(=O)oc2c1`, for which the inhibition is 75% (active).

For the compound `O=C(COC(=O)C1(c2ccc(F)cc2)CCCC1)N1CCNC1=O`, the inhibition was 1.73%.

For the compound `COCCSc1nnc(NC(=O)CCS(=O)(=O)Cc2ccccc2)s1`, the inhibition is 25.9%.

As for `CCOc1ccc(S(=O)(=O)Nc2ccc(OC)nc2)cc1`, the inhibition was -9.26%.

With `O=C(Nc1ccccn1)C1CCN(S(=O)(=O)c2ccccc2)CC1`, the inhibition was -12.4%.

For the compound `Cc1cc(C(=O)NC2CCCc3c2cnn3-c2cccc(C)c2C)c(C)o1` (stereo not given), the inhibition was 68% (active).

For `Cc1cccc(NS(=O)(=O)c2ccc(-c3cnc(C4CC4)o3)cc2)c1`, the inhibition is 65.1% (active).

As for `O=C1NC(c2ccccc2)Oc2ccccc21` (stereo not given), the inhibition was 12.9%.

Turning to `COC(=O)[C@@]1(C)[C@H]2C(=O)N(Cc3ccccc3)C(=O)[C@H]2[C@H]2CN=C(SCC3CC3)N21`, the inhibition is 16.2%.

On to `COc1ccccc1CCNC(=O)C1CCN(C(=O)/C=C/c2ccccc2)CC1`, for which the inhibition is -2.9%.

Turning to `COc1cccc(CNC(=O)c2nnn(CC(=O)Nc3cc(C)ccc3C)c2N)c1`, the inhibition was 5.26%.

Take `CC(=O)Nc1ccc(Nc2nc3c(S(=O)(=O)c4ccc(C)c(C)c4)nnn3c3ccccc23)cc1`: the inhibition was 23.4%.

Take `N#Cc1cccc(CSc2nnc(CCCO)n2-c2ccccc2)c1`: the inhibition was 7%.

As for `Cc1ccc(NC(=O)Nc2nnc(-c3ccncc3)s2)cc1`, the inhibition is 45.1%.

On to `O=S(=O)(Nc1cccc(-c2ccc(N3CCOCC3)nn2)c1)c1ccc(Cl)c(Cl)c1`, for which the inhibition is -21.1%.

As to `CCSc1nsc(NC(=O)Nc2ccccc2OC)n1`, the inhibition was -33.9%.

On to `Cc1ccc(C(=O)NCCNC(=O)c2cnccn2)cc1`, for which the inhibition is 18.3%.

As for `Cc1ccc(-c2nnc(-c3ccc(NC(=O)c4cccs4)cc3)o2)cc1`, the inhibition was 93.9% (active).

As to `COc1ccc(S(=O)(=O)N2CCC(C(=O)N3CCc4ccccc4C3)CC2)cc1OC`, the inhibition is -18.3%.

`CCc1nc(C)cn1S(=O)(=O)c1cc([N+](=O)[O-])ccc1Cl`: the inhibition is 66.2% (active).

Take `O=C(Nc1ccnn1C1CCN(C/C=C/c2ccc(F)cc2)CC1)C1CCCC1`: the inhibition was 22.3%.

Take `Cc1cc(=O)oc2cc(OCC3CC(c4ccccc4Cl)=NO3)ccc12` (stereo not given): the inhibition is 63.9% (active).

In the case of `CS(=O)(=O)c1ccc2nc(NC(=O)c3ccc(N4CCCC4=O)cc3)sc2c1`, the inhibition is 56.8% (active).

`C=CCN(CC=C)S(=O)(=O)c1ccc(C(=O)Nc2sc3c(c2C(N)=O)CCCCC3)cc1`: the inhibition was 92.8% (active).

For `CCCCCCc1ccc(O)cc1O`, the inhibition is 26.2%.

Take `Nc1cccc(CCc2nc3ccccc3[nH]2)c1`: the inhibition was -30.8%.

In the case of `Cc1ccc(S(=O)(=O)/N=S(\C)C(C)C)cc1` (stereo not given), the inhibition is 20.8%.

Turning to `COc1cccc2sc(N(CCCN(C)C)C(=O)CCS(=O)(=O)c3ccccc3)nc12`, the inhibition is 73.6% (active).

With `COc1ccc(C(=O)OCC(=O)c2cc(C)n(CC3CCCO3)c2C)cc1[N+](=O)[O-]` (stereo not given), the inhibition was 2.69%.

As to `Cc1n[nH]c(=O)nc1N/N=C/c1cccs1`, the inhibition is -4.56%.

On to `O=C(/C=C/c1ccc([N+](=O)[O-])o1)NNC(=O)c1ccc(F)cc1`, for which the inhibition was 40%.

For `CC(C)(C)OC(=O)Nc1ccc([C@@H](NC(=O)OC(C)(C)C)C(=O)OC(C)(C)C)cc1`, the inhibition is 2.33%.

With `COCc1[nH]nc2c1C(C1C=CCCC1)C(C#N)=C(N)O2` (stereo not given), the inhibition is 23.8%.

On to `COc1ccc(S(=O)(=O)N2CCOCC2)cc1NC(=O)c1ccc(OCC(C)C)c(OC)c1`, for which the inhibition is 38.4%.

In the case of `O=C(NCc1ccc2c(c1)OCO2)c1c(O)nc2sccn2c1=O`, the inhibition is 16.7%.

On to `COCCN(C(=O)CC1CCCCC1)c1c(N)n(CC(C)C)c(=O)[nH]c1=O`, for which the inhibition was 13.6%.

As for `COc1ccccc1C1CC(=O)n2c(nc(-c3ccccc3)c2-c2ccccc2)S1` (stereo not given), the inhibition was -21.8%.

`C=C(C)COc1ccc(-c2nc(N)ncc2-c2ccccc2OC)c(O)c1`: the inhibition is 17.9%.

For `C#CCOCCOCCOCCNc1nc(N2CCN(C(=O)CCCCCCCCCCNC(=O)Cn3cc(CCCCCN)nn3)CC2)nc(N2CCN(C(=O)CCCCCCCCCCNC(=O)[C@H](CO)n3cc(CCCSC)nn3)CC2)n1`, the inhibition is 11.3%.

Regarding `N#Cc1c(N)nc2c(c1N)CC(C(F)(F)F)O2` (stereo not given), the inhibition was 9.73%.

As to `O=[N+]([O-])/C=C/c1ccc2c(ccn2Cc2ccccc2)c1`, the inhibition was 95.5% (active).

With `Cc1ccc(N2C(=O)c3ccccc3C2(O)c2ncc[nH]2)cc1` (stereo not given), the inhibition was 11%.

Consider `CCCC[C@@H]1CN=C(N)N1CCc1cccc(F)c1`, for which the inhibition is -13.6%.

Turning to `CCC(NC(=O)c1cc(COc2ccc(F)c(F)c2)on1)c1ccncc1` (stereo not given), the inhibition is 5.8%.

For `O=c1[nH]c(NCCO)nnc1Cc1ccc(Cl)cc1`, the inhibition was 16.8%.

Consider `Cc1cc(C)n2nc(C(=O)OC(C)C(=O)c3cc(C)c(C)cc3C)nc2n1` (stereo not given), for which the inhibition was 1.62%.

Turning to `CCOC(=O)Nc1ccc2c(c1)N(C(=O)CCCl)c1ccccc1[S@]2=O`, the inhibition is 84.3% (active).

For `Cc1onc(-c2c(F)cccc2Cl)c1C(=O)N(C)CC(=O)Nc1cccc(F)c1`, the inhibition was -8.71%.

On to `Cc1cc(C)n(CC(O)COc2ccc(C(C)(C)C)cc2)n1` (stereo not given), for which the inhibition is 0.107%.

Turning to `O=C(NCc1ccccc1)C1=C[C@H](C2CC2)C[C@H](OCc2ccc(CO)cc2)O1`, the inhibition was -19%.

Regarding `O=C(Nc1cccnc1)c1ccc(Cl)c([N+](=O)[O-])c1`, the inhibition was -11.2%.

For `Cc1ccc(CNC(=O)c2ccc(CS(=O)Cc3cccc(Cl)c3)o2)cc1` (stereo not given), the inhibition was -2.29%.

`CCc1cccc(C)c1NC(=O)COC(=O)CNC(=O)c1cccs1`: the inhibition is -18.9%.

Regarding `O=C(OCC(=O)N1CCCCCC1)c1ccc(Cl)nc1`, the inhibition is 0.359%.

In the case of `COc1cccc(OCCOc2cccc(/C=N/n3cnnc3)c2)c1`, the inhibition is -7.51%.

As to `CCn1cc(CN2CCC(C(=O)Nc3cccc(-c4cccc(Cl)c4)c3)CC2)cn1`, the inhibition was 73% (active).

For `COC(=O)c1ccc(C23CC4(C2)[C@H](CN(Cc2cccnc2)[C@@H]4c2ccccc2)C3c2ccc(Cl)nc2)cc1` (stereo not given in full), the inhibition is 21.5%.

With `COc1ccc(C(C(=O)NC2CCCCC2)N(C(=O)CCl)c2ccccc2Cl)cc1` (stereo not given), the inhibition is 92% (active).

For the compound `COc1ccccc1CNC(=O)CCCN1C(=O)NC2(CCCC2)C1=O`, the inhibition was 20.4%.

As for `Cc1nc(-c2ccccc2)cn2c1nc1ccccc12`, the inhibition was 14.8%.

Regarding `COc1ccc(C(=O)Cc2cnn(-c3ccccc3)c2)c(O)c1`, the inhibition is -156%.

Take `N#CC1=C(N)OC2=C(C(=O)CCC2)C1C1CC=CCC1` (stereo not given): the inhibition is -10%.

Take `O=C(CNC(=O)c1ccccc1)Oc1ccc([N+](=O)[O-])cc1`: the inhibition is -9.24%.

Turning to `Cc1cccc(-n2ncc(Cl)c(Cl)c2=O)c1`, the inhibition was 100% (active).

As for `CC(C)=CCc1c(O)c(CC=C(C)C)c2occ(-c3ccc(O)cc3)c(=O)c2c1O`, the inhibition was 45.8%.

Consider `COc1cc(/C=C/C(=O)OCC(=O)NCCCc2ccccc2)ccc1O`, for which the inhibition is -15.8%.

On to `CN(C)c1ccc(C=NCCc2ccc(S(N)(=O)=O)cc2)cc1`, for which the inhibition is 5.89%.

Turning to `CCCCN1CCNC1=S`, the inhibition was 27%.

As for `Cc1cccc(C(=O)Nc2ccc(CC(=O)O)cc2)c1`, the inhibition is -7.55%.

Take `Cc1ccc(C(C(=O)NCC2CCCO2)N(C(=O)c2snc(C(N)=O)c2N)c2ccc(C(C)C)cc2)o1` (stereo not given): the inhibition was -3.18%.

With `COc1ccccc1-n1nnnc1SCC(=O)NC(=O)Cc1ccccc1`, the inhibition was -11.3%.

On to `COc1ccc(C(=O)NN(C)c2nc(-c3ccccc3)cc(C)c2S(C)(=O)=O)cc1`, for which the inhibition was 2.68%.

With `C[C@@H](O)c1nc2ccccc2n1N`, the inhibition was -21.5%.

With `O=C1/C(=C\Nc2ccccc2)CCN1c1ncccn1`, the inhibition is -11.4%.

Turning to `Nc1cccc(-c2cc(-c3ccccc3)nc(-c3cccc(N)c3)n2)c1`, the inhibition was 65% (active).

`C#CCSc1nnc(-c2sc3ccccc3c2Cl)o1`: the inhibition was -91.8%.

As for `COc1ccc(-c2cc(C(=O)Nc3ccccc3O)c3ccccc3n2)cc1`, the inhibition was 9.09%.

`CN(C)CCn1c2c(c(SCC(=O)Nc3ccccc3C(F)(F)F)nc1=O)CCCC2`: the inhibition is 18.8%.

Take `CCN(CC(=O)N1CCCC1)S(=O)(=O)c1ccc(F)cc1`: the inhibition is -4.05%.

Regarding `Cn1c(=O)n(C)c2cc(C(=O)Nc3ccc4c(c3)OCO4)ccc21`, the inhibition is 60.2% (active).

As to `CCOc1ccc(N/C=C/C(=O)c2ccccc2)cc1`, the inhibition was -143%.

In the case of `Oc1c(CN2CCN(c3ccc(F)cc3)CC2)cc(Cl)c2cccnc12`, the inhibition was 65% (active).

Take `CS(=O)(=O)N(CC(O)Cn1c2ccccc2c2ccccc21)c1cccc2ccccc12` (stereo not given): the inhibition is 64.1% (active).

Consider `COc1ccc(NC(=O)CN(C)C(=O)c2cc(-c3ccc(C)o3)nc3ccccc23)cc1`, for which the inhibition is 30.3%.

`COc1ccc(-c2sc3ccc(OC)cc3c2C#Cc2ccccn2)cc1`: the inhibition is 40.5%.

`Cc1cc(C)c2nc(N3CCC(C(=O)NCCN4CCOCC4)CC3)sc2c1`: the inhibition is 16.2%.

Regarding `COC(=O)CSc1nc2ccccc2c(=O)n1Cc1ccccc1`, the inhibition is 1.48%.

Turning to `COc1ccccc1C1C2=C(COC2=O)Nc2cc3c(cc21)OCO3` (stereo not given), the inhibition was 64.9% (active).
